Source: PMC7862700, “An all-to-all approach to the identification of sequence-specific readers for epigenetic DNA modifications on cytosine”

Legend:
Test in all cases: DAPPL (digital affinity profiling via proximity ligation, sequencing); 10 mM Tris-HCl pH 7.5, 50 mM NaCl, 1 mM DTT, 4% glycerol, room temperature, 30 min; GST-TFs on glutathione beads, 16-mer random dsDNA library, 0.1% formaldehyde crosslink after washing; high values mean tight binding
FEV = biological target: T1, FEV (Homo sapiens, UniProt Q99581 1-238); conditions: protein: recombinant; tags: N-terminal GST; dsDNA, one strand shown
T1 sequence: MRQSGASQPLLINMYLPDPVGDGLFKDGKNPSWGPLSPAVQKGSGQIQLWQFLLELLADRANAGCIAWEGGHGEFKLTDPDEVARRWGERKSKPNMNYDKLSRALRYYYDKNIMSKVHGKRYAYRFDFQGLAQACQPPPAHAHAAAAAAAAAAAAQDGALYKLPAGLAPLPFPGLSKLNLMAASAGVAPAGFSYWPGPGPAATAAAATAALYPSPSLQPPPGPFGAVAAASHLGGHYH
Summary of the method: (§1)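 Each value of binding signal is a hexamer's read frequency for a factor divided by the same hexamer's frequency in the tag-only sample. Barcoded, bead-captured GST fusions of human transcription factors made in yeast were pooled with that sample and incubated with 200 nmole of a random double-stranded 16-mer DNA library in Tris/NaCl/DTT/glycerol buffer at room temperature for 30 min. Washing, 0.1% formaldehyde crosslinking, proximity ligation, PCR and Illumina NextSeq500 sequencing followed.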

ETV5 = ETV5 (Homo sapiens, UniProt P41161 1-510); conditions: protein: recombinant; tags: N-terminal GST; dsDNA, one strand shown
Chain of ETV5 (P41161 whole entry): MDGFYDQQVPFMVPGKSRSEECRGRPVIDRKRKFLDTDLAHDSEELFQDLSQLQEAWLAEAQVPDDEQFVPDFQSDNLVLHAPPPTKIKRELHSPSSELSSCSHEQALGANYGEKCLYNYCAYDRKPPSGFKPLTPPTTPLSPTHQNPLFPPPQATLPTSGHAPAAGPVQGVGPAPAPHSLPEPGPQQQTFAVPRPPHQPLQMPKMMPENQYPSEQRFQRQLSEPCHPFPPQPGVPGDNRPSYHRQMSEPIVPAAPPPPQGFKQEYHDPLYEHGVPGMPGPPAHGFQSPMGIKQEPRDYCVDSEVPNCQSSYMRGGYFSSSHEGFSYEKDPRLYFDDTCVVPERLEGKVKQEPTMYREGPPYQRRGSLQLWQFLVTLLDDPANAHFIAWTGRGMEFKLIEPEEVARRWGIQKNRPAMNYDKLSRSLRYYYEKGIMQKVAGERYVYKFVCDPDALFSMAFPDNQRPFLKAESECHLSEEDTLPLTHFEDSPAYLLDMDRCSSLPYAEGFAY
Summary of the method: as §1

HSF1 = HSF1 (Homo sapiens, UniProt Q00613 1-529); conditions: protein: recombinant; tags: N-terminal GST; chain copies: 3; dsDNA, one strand shown
Chain of HSF1 (Q00613 whole entry): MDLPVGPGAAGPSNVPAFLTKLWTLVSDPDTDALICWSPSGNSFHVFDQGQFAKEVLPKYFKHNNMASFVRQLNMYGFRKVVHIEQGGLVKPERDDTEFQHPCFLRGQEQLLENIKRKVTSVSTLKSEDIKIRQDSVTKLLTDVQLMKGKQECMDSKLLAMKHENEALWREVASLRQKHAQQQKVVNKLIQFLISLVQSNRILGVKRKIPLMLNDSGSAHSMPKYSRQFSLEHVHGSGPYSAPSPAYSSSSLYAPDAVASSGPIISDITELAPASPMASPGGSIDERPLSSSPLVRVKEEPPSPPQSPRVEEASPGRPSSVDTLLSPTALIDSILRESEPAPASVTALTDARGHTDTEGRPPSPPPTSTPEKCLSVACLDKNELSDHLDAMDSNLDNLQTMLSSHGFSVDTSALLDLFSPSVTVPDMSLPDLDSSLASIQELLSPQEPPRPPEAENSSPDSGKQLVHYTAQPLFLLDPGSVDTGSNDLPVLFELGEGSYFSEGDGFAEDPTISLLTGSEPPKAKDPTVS
Summary of the method: as §1

SPIC = biological target: T2, SPIC (Homo sapiens, UniProt Q8N5J4 1-248); conditions: protein: recombinant; tags: N-terminal GST; dsDNA, one strand shown
T2 sequence: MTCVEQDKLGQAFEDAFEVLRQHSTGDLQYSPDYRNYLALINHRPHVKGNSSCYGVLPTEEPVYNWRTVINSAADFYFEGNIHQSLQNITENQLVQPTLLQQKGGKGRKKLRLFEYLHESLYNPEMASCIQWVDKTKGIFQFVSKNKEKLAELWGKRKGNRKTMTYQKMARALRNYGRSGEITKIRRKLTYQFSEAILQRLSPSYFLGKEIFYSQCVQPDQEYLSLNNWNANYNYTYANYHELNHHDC
Summary of the method: as §1

ELF4 = ELF4 (Homo sapiens, UniProt Q99607 1-663); conditions: protein: recombinant; tags: N-terminal GST; dsDNA, one strand shown
Chain of ELF4 (Q99607 whole entry): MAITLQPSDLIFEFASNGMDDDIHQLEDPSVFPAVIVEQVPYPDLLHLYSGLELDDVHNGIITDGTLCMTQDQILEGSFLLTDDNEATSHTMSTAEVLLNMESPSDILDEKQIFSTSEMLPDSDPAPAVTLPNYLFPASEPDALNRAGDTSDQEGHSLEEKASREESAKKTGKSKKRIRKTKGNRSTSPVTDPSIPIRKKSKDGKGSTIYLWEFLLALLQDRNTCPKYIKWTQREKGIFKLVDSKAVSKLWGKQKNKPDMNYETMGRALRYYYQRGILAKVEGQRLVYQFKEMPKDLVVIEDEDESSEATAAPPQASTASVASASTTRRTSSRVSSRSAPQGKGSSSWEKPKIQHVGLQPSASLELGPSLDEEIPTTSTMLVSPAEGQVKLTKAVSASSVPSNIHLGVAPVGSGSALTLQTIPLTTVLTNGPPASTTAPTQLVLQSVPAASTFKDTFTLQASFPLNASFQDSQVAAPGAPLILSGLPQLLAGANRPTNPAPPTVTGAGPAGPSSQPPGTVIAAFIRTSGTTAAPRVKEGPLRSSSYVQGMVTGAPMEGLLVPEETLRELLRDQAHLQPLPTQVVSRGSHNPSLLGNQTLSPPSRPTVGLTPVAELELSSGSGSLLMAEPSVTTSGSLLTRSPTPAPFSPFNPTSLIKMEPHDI
Summary of the method: as §1

ELK4 = biological target: T3, ELK4 (Homo sapiens, UniProt P28324-2 1-405); conditions: protein: recombinant; tags: N-terminal GST; dsDNA, one strand shown
T3 sequence: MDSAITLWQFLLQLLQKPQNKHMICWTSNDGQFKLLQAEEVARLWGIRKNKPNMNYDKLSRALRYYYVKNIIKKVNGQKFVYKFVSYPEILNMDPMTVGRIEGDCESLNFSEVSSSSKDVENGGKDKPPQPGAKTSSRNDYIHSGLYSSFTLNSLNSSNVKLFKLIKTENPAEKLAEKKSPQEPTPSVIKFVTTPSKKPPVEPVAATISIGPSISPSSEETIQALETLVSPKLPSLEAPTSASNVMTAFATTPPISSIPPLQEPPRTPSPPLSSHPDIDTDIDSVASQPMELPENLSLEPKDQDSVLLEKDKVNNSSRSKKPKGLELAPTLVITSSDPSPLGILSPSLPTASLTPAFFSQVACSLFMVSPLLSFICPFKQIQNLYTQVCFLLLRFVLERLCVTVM
Summary of the method: as §1

ETV2 = biological target: T4, ETV2 (Homo sapiens, UniProt O00321 1-342); conditions: protein: recombinant; tags: N-terminal GST; dsDNA, one strand shown
T4 sequence: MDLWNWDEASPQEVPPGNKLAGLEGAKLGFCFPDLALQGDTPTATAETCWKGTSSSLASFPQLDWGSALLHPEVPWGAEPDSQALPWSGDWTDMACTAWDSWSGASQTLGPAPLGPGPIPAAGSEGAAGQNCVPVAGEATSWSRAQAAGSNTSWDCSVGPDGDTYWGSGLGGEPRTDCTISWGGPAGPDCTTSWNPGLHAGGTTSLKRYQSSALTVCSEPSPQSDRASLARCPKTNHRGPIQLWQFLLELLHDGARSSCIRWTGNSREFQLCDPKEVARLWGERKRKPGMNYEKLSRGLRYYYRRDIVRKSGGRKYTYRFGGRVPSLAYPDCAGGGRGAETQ
Summary of the method: as §1

ELF3 = biological target: T5, ELF3 (Homo sapiens, UniProt P78545 1-371); conditions: protein: recombinant; tags: N-terminal GST; dsDNA, one strand shown
T5 sequence: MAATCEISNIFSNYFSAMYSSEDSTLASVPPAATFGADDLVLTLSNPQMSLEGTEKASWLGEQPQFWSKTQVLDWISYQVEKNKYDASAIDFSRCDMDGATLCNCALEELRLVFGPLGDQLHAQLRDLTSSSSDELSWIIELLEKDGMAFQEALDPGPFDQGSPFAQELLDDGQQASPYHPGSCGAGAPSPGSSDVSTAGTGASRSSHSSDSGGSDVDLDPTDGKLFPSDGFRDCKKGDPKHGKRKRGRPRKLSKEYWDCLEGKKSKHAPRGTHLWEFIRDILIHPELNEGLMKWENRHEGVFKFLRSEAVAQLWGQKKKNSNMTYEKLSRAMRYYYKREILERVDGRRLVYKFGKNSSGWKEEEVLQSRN
Summary of the method: as §1

CRX = CRX (Homo sapiens, UniProt O43186 1-299); conditions: protein: recombinant; tags: N-terminal GST; dsDNA, one strand shown
Chain of CRX (O43186 whole entry): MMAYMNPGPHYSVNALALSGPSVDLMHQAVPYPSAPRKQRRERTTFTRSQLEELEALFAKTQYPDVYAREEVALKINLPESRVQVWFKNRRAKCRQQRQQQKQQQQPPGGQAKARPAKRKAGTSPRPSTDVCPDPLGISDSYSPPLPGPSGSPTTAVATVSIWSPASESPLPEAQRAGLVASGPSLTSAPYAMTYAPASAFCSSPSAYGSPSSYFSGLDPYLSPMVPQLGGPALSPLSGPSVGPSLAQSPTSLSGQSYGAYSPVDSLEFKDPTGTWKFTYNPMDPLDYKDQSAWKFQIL
Summary of the method: as §1

ETV1 = ETV1 (Homo sapiens, UniProt P50549 1-477); conditions: protein: recombinant; tags: N-terminal GST; dsDNA, one strand shown
Chain of ETV1 (P50549 whole entry): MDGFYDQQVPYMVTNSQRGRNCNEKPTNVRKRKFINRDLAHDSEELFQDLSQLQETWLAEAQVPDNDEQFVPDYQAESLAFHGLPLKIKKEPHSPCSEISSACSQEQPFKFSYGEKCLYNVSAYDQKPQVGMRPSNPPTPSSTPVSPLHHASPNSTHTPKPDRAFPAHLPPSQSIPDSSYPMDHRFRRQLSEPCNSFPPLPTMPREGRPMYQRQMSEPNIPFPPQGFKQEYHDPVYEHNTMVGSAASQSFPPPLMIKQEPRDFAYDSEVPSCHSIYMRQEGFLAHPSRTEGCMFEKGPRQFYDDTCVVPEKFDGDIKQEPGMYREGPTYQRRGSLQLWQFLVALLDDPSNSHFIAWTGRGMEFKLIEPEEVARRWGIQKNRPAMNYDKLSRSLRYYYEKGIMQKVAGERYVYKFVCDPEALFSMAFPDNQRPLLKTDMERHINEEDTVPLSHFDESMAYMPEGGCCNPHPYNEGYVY
Summary of the method: as §1

ERF = biological target: T6, ERF (Homo sapiens, UniProt P50548 1-548); conditions: protein: recombinant; tags: N-terminal GST; dsDNA, one strand shown
T6 sequence: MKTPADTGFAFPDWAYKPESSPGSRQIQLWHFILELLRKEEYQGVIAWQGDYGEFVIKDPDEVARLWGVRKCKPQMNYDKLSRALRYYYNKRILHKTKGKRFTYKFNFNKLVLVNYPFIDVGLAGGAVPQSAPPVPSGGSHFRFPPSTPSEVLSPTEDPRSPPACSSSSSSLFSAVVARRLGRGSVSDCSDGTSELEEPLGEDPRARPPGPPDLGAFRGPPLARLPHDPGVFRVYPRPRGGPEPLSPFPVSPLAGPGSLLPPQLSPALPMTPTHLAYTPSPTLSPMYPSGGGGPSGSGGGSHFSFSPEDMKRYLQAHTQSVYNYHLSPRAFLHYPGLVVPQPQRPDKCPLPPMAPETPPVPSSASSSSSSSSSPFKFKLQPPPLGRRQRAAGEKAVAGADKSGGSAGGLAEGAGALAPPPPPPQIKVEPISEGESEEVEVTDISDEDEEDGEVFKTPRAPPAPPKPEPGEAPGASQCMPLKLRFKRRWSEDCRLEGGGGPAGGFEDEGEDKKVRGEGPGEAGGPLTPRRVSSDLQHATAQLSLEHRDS
Summary of the method: as §1

ETV3L = biological target: T7, ETV3L (Homo sapiens, UniProt Q6ZN32 1-361); conditions: protein: recombinant; tags: N-terminal GST; dsDNA, one strand shown
T7 sequence: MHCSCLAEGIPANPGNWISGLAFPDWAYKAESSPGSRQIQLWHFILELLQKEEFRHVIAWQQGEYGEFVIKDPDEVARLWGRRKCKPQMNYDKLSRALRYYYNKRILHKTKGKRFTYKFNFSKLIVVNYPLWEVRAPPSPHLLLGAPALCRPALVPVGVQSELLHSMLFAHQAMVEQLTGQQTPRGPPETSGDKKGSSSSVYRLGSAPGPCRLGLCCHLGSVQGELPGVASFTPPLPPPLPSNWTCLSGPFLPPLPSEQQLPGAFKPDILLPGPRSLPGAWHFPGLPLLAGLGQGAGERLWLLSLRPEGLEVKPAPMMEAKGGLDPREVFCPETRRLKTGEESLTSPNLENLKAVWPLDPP
Summary of the method: as §1

ETS2 = biological target: T8, ETS2 (Homo sapiens, UniProt P15036 1-469); conditions: protein: recombinant; tags: N-terminal GST; dsDNA, one strand shown
T8 sequence: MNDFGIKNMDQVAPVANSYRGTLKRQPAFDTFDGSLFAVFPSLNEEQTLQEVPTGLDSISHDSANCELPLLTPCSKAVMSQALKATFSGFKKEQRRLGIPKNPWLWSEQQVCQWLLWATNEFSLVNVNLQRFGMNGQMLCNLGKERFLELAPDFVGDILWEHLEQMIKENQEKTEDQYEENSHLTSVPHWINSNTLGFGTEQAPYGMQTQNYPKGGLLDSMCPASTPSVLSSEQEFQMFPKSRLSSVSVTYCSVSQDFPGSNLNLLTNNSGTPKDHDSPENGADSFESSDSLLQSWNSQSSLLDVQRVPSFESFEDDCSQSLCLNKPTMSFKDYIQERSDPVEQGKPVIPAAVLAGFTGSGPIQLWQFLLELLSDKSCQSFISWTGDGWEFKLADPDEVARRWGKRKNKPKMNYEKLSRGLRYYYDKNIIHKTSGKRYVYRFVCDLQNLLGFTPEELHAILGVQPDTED
Summary of the method: as §1

SPDEF = biological target: T9, SPDEF (Homo sapiens, UniProt O95238 1-335); conditions: protein: recombinant; tags: N-terminal GST; dsDNA, one strand shown
T9 sequence: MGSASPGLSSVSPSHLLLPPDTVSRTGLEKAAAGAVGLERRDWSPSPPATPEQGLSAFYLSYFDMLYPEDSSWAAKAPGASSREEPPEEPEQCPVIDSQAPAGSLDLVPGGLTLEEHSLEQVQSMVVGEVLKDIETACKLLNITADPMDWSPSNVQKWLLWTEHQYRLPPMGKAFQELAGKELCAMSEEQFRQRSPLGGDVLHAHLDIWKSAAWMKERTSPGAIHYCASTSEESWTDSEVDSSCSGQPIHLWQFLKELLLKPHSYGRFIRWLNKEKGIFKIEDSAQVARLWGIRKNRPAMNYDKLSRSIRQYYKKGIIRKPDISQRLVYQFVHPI
Summary of the method: as §1

ETV7 = biological target: T10, ETV7 (Homo sapiens, UniProt Q9Y603 1-341); conditions: protein: recombinant; tags: N-terminal GST; dsDNA, one strand shown
T10 sequence: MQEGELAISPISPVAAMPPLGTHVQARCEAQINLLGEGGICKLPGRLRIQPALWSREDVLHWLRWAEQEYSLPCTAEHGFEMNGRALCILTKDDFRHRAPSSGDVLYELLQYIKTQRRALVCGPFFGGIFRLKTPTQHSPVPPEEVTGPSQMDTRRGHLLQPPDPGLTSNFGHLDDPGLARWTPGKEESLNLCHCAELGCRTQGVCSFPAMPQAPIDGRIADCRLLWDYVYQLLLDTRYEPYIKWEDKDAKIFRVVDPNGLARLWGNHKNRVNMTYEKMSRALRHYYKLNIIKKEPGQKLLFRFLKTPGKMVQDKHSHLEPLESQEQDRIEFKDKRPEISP
Summary of the method: as §1

ELF5 = biological target: T11, ELF5 (Homo sapiens, UniProt Q9UKW6-2 1-255); conditions: protein: recombinant; tags: N-terminal GST; dsDNA, one strand shown
T11 sequence: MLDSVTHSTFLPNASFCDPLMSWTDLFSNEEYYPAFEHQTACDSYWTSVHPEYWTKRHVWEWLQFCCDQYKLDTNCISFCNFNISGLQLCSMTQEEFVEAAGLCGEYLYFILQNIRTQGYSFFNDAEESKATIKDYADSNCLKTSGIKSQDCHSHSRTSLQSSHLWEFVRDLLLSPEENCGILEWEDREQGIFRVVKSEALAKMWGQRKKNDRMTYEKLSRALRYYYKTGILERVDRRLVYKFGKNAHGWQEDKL
Summary of the method: as §1

ETV3 = biological target: T12, ETV3 (Homo sapiens, UniProt P41162-2 1-143); conditions: protein: recombinant; tags: N-terminal GST; dsDNA, one strand shown
T12 sequence: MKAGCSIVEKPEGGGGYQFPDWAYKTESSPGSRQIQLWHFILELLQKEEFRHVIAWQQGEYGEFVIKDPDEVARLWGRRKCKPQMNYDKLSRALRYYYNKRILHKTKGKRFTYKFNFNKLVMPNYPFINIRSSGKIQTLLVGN
Summary of the method: as §1

ETV6 = ETV6 (Homo sapiens, UniProt P41212 1-452); conditions: protein: recombinant; tags: N-terminal GST; dsDNA, one strand shown
Chain of ETV6 (P41212 whole entry): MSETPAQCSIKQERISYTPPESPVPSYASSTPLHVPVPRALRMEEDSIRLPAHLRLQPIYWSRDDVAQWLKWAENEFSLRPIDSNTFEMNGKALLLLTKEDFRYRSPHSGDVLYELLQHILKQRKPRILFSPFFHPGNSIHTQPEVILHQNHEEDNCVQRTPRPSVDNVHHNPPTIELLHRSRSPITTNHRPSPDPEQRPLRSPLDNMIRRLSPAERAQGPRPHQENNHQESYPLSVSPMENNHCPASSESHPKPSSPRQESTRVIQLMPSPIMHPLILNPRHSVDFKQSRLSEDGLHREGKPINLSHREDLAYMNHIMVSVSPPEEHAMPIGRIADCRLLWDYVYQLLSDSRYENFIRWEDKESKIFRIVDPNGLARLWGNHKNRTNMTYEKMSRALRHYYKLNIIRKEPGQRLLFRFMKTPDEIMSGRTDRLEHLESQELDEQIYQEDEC
Summary of the method: as §1

ATAACC was tested, and the binding signal (FEV) was 1.22 fold enrichment (6-mer frequency, TF over GST control), the binding signal (ETV5) was 1.21 fold enrichment (6-mer frequency, TF over GST control) and the binding signal (HSF1) was 1.09 fold enrichment (6-mer frequency, TF over GST control). For the same sequence, the binding signal (SPIC) was 1.05 fold enrichment (6-mer frequency, TF over GST control), the binding signal (ELF4) was 1.23 fold enrichment (6-mer frequency, TF over GST control) and the binding signal (ELK4) was 1.18 fold enrichment (6-mer frequency, TF over GST control). The binding signal (ETV2) was 1.05 fold enrichment (6-mer frequency, TF over GST control), the binding signal (ELF3) was 1.21 fold enrichment (6-mer frequency, TF over GST control) and the binding signal (CRX) was 1.27 fold enrichment (6-mer frequency, TF over GST control). The binding signal (ETV1) was 1.1 fold enrichment (6-mer frequency, TF over GST control), the binding signal (ERF) was 1.08 fold enrichment (6-mer frequency, TF over GST control) and the binding signal (ETV3L) was 1.18 fold enrichment (6-mer frequency, TF over GST control). For the same sequence, the binding signal (ETS2) was 1.21 fold enrichment (6-mer frequency, TF over GST control), the binding signal (SPDEF) was 1.22 fold enrichment (6-mer frequency, TF over GST control) and the binding signal (ETV7) was 1.25 fold enrichment (6-mer frequency, TF over GST control). The binding signal (ELF5) was 1.16 fold enrichment (6-mer frequency, TF over GST control), the binding signal (ETV3) was 1.15 fold enrichment (6-mer frequency, TF over GST control) and the binding signal (ETV6) was 1.17 fold enrichment (6-mer frequency, TF over GST control).
